Experimental data reported in the supplement of paper PMC10849652.
The full data set covers some 8,800 targets. This sample favours those with a hit. About 0.5% of all pairs of compound and target were hits. Unmarked numbers belong to inactive results.

Legend:
Test in all cases: log2 fold change, soluble protein after heating vs DMSO (PISA); higher = thermal stabilisation; K562 lysate, 10 uM; active = over 0.2 and 3.5 SD of the protein, either way, in both replicates (recomputed)
[1] = compound: CCCS(=O)(=O)Nc1ccc(F)c(C(=O)c2c[nH]c3ncc(-c4ccc(Cl)cc4)cc23)c1F [vemurafenib]
In short: (§1)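 To prepare the extract, K562 pellets were dounce-homogenised in PBS pH 7.4 with 1 mM MgCl2, giving crude material at 1 mg/mL protein. This was treated with 10 μM compound for 30 min, then heated in aliquots for 3 min over 48°C-58°C before pooling and addition of NP-40 to 0.5% at 4°C. Centrifugation at 21,000xg for 90 min left soluble protein in the supernatant, which TMTpro 16plex LC-MS/MS quantified with equalised channel sums. Results are log-two fold changes in thermal stability compared with solvent controls, from duplicates.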

[2] = compound: CCCS(=O)(=O)Nc1ccc(F)c(C(=O)c2c[nH]c3ncc(Cl)cc23)c1F
In short: as §1

[3] = compound: CCN(CCCOc1ccc2c(Nc3cc(CC(=O)Nc4cccc(F)c4)[nH]n3)ncnc2c1)CCOP(=O)(O)O [barasertib]
In short: as §1

[4] = compound: CC[C@@H]1C(=O)N(C)c2cnc(Nc3ccc(C(=O)NC4CCN(C)CC4)cc3OC)nc2N1C1CCCC1
In short: as §1

[5] = compound: CC[C@@H]1C(=O)N(C)c2cnc(Nc3ccc(C(=O)N[C@H]4CC[C@H](N5CCN(CC6CC6)CC5)CC4)cc3OC)nc2N1C(C)C [volasertib]
In short: as §1

[6] = compound: CCn1c(C(=O)N(C2CC2)C2CC2)cc2c3c(ncn3C)c(Nc3cc(C)n(C)n3)nc21
In short: as §1

[7] = compound: CCn1cc(-c2ccnc3[nH]c(-c4cccc(CN(C)C)c4)cc23)c(-c2ccc(NC(=O)N(C)C)cc2)n1
In short: as §1

[8] = compound: CN1CCC(CNc2ccc3ncc(-c4cccc(OC(F)(F)F)c4)n3n2)CC1
In short: as §1

[9] = compound: CN1CCN(CCOc2cc(OC3CCOCC3)c3c(Nc4c(Cl)ccc5c4OCO5)ncnc3c2)CC1 [saracatinib]
In short: as §1

[10] = compound: CN1CCN(c2nc(C3=C(c4c[nH]c5ccccc45)C(=O)NC3=O)c3ccccc3n2)CC1 [sotrastaurin]
In short: as §1

Sequence of UniProt O60610 (O60610 whole entry, looked up): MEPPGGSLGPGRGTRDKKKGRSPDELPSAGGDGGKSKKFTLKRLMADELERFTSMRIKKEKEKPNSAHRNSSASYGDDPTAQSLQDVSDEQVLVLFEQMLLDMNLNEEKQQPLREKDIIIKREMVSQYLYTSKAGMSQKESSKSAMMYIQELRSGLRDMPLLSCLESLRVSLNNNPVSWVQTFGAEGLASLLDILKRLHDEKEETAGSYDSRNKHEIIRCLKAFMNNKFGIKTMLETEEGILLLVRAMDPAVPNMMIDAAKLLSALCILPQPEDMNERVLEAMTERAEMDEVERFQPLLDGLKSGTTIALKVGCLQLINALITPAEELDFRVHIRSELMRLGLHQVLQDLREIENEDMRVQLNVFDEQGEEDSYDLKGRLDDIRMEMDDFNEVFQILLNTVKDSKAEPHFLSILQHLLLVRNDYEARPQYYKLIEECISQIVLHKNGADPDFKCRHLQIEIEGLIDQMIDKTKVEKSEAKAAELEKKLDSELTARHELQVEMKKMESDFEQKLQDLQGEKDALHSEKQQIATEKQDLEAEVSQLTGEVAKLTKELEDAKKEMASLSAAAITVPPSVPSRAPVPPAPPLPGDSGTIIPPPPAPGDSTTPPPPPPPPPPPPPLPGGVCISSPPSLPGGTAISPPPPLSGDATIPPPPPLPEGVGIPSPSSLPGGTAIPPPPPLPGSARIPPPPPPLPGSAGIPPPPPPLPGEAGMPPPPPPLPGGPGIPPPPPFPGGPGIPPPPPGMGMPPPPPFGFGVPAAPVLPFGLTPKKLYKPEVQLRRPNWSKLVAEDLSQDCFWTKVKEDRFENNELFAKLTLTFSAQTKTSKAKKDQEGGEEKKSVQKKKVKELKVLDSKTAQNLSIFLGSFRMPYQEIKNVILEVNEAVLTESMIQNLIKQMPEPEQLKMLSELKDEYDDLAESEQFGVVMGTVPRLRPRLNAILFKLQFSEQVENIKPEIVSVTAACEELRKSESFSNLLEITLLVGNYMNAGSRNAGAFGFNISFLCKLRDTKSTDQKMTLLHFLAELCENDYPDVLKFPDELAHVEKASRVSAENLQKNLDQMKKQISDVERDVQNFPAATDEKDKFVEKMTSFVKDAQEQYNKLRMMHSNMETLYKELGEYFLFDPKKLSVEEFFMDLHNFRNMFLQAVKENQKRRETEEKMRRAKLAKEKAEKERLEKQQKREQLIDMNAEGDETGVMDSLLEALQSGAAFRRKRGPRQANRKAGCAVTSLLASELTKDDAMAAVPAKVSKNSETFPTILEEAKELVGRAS
Sequence of UniProt Q9NZN8 (Q9NZN8 whole entry, looked up): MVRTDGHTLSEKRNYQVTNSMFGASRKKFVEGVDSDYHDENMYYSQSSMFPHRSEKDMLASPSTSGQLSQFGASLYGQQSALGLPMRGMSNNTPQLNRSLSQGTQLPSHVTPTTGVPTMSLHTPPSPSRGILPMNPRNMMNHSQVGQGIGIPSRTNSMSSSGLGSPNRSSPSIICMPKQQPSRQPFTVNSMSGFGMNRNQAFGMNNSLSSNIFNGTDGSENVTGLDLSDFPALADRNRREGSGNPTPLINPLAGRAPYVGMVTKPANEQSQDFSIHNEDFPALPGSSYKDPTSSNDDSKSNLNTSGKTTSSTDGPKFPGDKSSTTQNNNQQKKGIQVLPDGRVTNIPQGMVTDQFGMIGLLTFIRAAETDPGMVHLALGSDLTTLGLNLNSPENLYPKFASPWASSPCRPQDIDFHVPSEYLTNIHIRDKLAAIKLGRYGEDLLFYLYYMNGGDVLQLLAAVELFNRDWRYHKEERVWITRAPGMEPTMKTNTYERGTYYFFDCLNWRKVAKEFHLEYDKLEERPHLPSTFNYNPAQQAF
Sequence of UniProt Q96N67 (Q96N67 whole entry, looked up): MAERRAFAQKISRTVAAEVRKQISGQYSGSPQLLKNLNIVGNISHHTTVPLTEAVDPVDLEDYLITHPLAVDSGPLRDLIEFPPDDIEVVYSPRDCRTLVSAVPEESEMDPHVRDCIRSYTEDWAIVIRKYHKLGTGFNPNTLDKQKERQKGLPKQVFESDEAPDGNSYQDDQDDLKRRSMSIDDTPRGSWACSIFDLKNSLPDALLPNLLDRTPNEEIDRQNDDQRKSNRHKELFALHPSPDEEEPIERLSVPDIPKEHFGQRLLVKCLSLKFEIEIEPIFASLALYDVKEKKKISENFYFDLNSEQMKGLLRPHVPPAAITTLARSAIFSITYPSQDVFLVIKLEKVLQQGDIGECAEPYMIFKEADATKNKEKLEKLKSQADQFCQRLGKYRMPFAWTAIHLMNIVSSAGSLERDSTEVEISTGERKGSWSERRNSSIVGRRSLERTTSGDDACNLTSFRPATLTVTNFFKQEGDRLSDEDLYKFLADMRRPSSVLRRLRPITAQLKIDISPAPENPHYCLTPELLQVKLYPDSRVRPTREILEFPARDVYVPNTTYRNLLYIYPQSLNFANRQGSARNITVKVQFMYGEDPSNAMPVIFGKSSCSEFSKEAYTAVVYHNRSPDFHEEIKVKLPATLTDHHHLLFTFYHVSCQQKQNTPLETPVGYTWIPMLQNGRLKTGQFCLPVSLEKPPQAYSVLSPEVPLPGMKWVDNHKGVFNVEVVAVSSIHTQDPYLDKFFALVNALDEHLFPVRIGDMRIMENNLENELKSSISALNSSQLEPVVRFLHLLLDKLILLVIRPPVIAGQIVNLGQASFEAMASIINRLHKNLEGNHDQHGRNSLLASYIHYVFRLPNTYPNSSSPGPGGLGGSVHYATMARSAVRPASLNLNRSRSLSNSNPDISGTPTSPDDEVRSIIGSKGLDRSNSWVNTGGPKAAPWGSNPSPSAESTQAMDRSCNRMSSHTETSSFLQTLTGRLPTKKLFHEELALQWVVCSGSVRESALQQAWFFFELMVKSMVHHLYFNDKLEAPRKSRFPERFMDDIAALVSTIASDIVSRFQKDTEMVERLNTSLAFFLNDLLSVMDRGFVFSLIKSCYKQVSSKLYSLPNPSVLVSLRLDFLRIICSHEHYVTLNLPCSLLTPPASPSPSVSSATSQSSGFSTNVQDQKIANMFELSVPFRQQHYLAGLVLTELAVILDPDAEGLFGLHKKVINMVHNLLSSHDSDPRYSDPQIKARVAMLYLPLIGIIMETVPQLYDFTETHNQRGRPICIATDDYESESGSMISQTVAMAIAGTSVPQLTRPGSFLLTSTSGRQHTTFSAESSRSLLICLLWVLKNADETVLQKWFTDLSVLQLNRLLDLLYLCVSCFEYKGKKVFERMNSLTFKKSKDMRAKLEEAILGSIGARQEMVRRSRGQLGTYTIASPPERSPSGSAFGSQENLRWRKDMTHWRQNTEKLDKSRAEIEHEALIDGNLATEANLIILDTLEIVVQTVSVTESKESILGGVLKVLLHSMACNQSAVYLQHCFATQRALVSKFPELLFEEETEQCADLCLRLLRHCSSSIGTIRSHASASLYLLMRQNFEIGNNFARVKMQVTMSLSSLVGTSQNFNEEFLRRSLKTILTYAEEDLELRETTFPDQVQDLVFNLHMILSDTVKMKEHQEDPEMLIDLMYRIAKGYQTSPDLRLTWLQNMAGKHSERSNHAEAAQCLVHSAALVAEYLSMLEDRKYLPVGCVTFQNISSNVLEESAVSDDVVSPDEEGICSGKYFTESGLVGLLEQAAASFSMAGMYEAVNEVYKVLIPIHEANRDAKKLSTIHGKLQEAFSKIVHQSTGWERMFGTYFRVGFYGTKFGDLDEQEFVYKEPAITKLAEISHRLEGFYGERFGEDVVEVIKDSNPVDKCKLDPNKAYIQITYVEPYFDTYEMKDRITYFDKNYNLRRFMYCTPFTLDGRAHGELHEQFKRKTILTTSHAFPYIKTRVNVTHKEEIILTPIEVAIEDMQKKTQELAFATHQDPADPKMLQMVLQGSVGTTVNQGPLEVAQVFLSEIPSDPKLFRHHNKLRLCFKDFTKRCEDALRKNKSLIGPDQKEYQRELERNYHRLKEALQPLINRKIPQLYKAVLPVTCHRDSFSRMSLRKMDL
Sequence of UniProt Q99766 (Q99766 whole entry, looked up): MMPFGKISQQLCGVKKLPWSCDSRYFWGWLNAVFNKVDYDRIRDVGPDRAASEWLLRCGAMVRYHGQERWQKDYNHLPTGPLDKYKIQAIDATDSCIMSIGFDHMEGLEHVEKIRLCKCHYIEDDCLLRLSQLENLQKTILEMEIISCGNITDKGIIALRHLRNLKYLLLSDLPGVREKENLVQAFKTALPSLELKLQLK
Sequence of UniProt P04080 (P04080 whole entry, looked up): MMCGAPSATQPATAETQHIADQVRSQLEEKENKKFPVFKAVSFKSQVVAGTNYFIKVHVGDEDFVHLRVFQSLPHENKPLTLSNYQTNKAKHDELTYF
Sequence of UniProt P17812 (P17812 whole entry, looked up): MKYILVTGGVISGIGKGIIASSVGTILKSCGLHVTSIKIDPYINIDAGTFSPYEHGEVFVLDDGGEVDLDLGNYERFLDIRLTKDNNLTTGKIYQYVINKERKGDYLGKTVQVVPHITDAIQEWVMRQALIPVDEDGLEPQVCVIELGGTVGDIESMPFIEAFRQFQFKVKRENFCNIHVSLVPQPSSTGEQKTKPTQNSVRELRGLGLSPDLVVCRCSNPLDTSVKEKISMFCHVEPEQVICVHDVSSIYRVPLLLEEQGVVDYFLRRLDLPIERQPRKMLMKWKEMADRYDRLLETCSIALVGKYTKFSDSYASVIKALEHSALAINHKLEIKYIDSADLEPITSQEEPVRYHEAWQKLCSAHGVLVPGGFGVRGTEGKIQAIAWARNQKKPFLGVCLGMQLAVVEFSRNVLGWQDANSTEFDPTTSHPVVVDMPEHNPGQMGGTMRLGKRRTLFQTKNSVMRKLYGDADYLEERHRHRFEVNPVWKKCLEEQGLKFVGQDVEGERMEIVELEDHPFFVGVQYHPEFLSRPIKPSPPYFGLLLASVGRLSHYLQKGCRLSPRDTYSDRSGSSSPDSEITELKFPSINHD
Sequence of UniProt Q99828 (Q99828 whole entry, looked up): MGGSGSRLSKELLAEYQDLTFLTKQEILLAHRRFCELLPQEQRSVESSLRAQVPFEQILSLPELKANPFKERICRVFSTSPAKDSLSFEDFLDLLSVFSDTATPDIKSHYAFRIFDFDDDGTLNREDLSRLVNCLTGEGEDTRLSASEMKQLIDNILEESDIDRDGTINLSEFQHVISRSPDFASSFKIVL

Target	log2 fold change [1]	log2 fold change [2]	log2 fold change [3]	log2 fold change [4]	log2 fold change [5]	log2 fold change [6]	log2 fold change [7]	log2 fold change [8]	log2 fold change [9]	log2 fold change [10]
CSTB (UniProt P04080)	0.007	0.001	0.077	0.043	0.044	-0.027	-0.376 (active)	0.174	0.013	0.086
DERA (UniProt Q9Y315)	-0.013	-0.001	-0.064	0.077	0.025	-0.031	0.985 (active)	-0.115	0	-0.03
DDX54 isoform 2 (UniProt Q8TDD1)	-0.041	0.017	-0.319 (active)	-0.069	-0.045	0.053	-0.056	0	-0.015	0.045
CMIP (UniProt Q8IY22)	0.009	0.023	0.04	-0.055	-0.057	0.043	-0.043	-0.054	0.014	0.017
CLUH, A0A494C0R8	-0.11	0.027	-0.092	0.097	-0.005	0	0.59 (active)	-0.047	0.03	0.051
CPT1A (UniProt P50416)	0.024	0.035	0.048	0.038	0.032	-0.018	0	-0.137	-0.004	-0.014
DENND4A isoform 2 (UniProt Q7Z401)	-0.024	0.024	0.029	0.011	-0.069	0.004	-0.132	0.099	0.059	0.025
DMAC2L (UniProt Q99766)	0.002	0.026	0.065	0.075	-0.028	0.021	-0.017	0.053	0.058	-0.012
CNOT2 (UniProt Q9NZN8)	0.037	-0.026	0.065	0.029	-0.048	0.039	0.17	-0.059	-0.013	0.002
CTPS1 (UniProt P17812)	-0.008	0.016	-0.024	-0.065	-0.04	0.026	-0.041	-0.011	0.007	0.021
CYP24A1 (UniProt Q07973)	0.065	-0.01	-0.055	0.166	0.006	-0.212	-0.499 (active)	0.268	0.056	0
DHCR7 (UniProt Q9UBM7)	-0.02	0.004	0.029	-0.061	-0.036	0.025	-0.033	-0.069	0.017	-0.041
CIB1 (UniProt Q99828)	0.096	0.027	0.155	-0.013	0.008	-0.047	-0.028	-0.028	0.017	-0.077
DCP1A (UniProt Q9NPI6)	0.023	0.017	-0.066	0.077	-0.055	0.029	-0.082	0.059	-0.006	-0.053
CRABP2 (UniProt P29373)	0.128	0.007	0.528	-0.139	0.026	-0.005	0.089	-0.003	0.092	0.001
CMSS1 (UniProt Q9BQ75)	-0.011	0.005	0.023	-0.007	-0.011	0	0.212	-0.086	0.007	-0.003
CNOT4 isoform 6 (UniProt O95628)	-0.052	0.008	-0.014	0.057	0.009	0.108	-0.053	0	0.057	-0.005
CSTF2 (UniProt P33240)	0.011	-0.015	0.27 (active)	0.062	-0.012	-0.037	-0.053	0.042	0.007	0.038
DFFB (UniProt O76075)	0.022	0.044	-0.064	0.037	-0.012	0.1	-0.024	0.061	0.042	0.06
CNST (UniProt Q6PJW8)	0.002	-0.026	-0.07	0.079	-0.008	0.02	-0.066	0.019	0.033	0.039
DCTN1 (UniProt Q14203)	-0.025	0.008	0.021	-0.021	-0.048	0.002	0.034	-0.034	0.029	-0.003
DGCR8 (UniProt Q8WYQ5)	-0.022	0.031	0.062	-0.046	-0.021	0.015	-0.052	0.066	0.042	0.04
DDX39A (UniProt O00148)	0.021	0.021	0.047	-0.049	-0.071	-0.028	-0.041	-0.027	-0.032	-0.002
DOCK8 (UniProt Q8NF50)	0.005	0.013	0.034	-0.075	-0.065	0.04	0	-0.033	0.012	0.023
DIAPH1 (UniProt O60610)	-0.002	-0.007	0.006	-0.001	-0.002	0.009	0.091	-0.042	-0.006	-0.001
DDB2 (UniProt Q92466)	-0.073	0.001	0.025	0.015	-0.003	0	0.006	0.019	-0.022	0.075
CORO1A (UniProt P31146)	-0.021	-0.001	0.013	0.025	-0.035	0.11	-0.113	0.021	-0.169	-0.007
DEF6 (UniProt Q9H4E7)	-0.004	-0.005	-0.05	-0.101	-0.05	-0.033	-0.071	0.049	0.07	0.004
DOCK7 (UniProt Q96N67)	0.045	0.021	0.027	-0.057	-0.01	0	-0.068	-0.041	-0.028	0.02
DIAPH3 (UniProt Q9NSV4)	0.041	0.028	0.057	-0.023	-0.099	0.058	-0.098	-0.092	0.053	0.064
